FMDV inh = blocks foot and mouth disease virus | hit rate 1.2% among 410,000 | FMDV antiviral cell-based qHTS | Potency, µM (top dose mostly 57.9 µM), actives largely listed as inhibitors | AID 1159524; calls by dose curve; tested in HEK293T cells; also: read-out not given here; nearly all actives have a fitted effect of over 45% in size
HCMV inh = human cytomegalovirus inhibition | HFF cells, HCMV-luciferase reporter, 72 h; active compounds read low | activity change, negative = inhibition, % at 57.5 µM | hit rate 4.5% among 410,000; in the data active = activity change below about -60%; inconclusive = no clear call, values can overlap the other calls; inactive = above about -39%
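Two compound doses tested in HFFs infected with HCMV-luciferase, MOI 1 PFU/cell, 72 h at 37C. Lysate luminescence read with OneGlo; data normalized against buffer-only and 10uM Salinomycin inhibitor controls.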
LASV entry inh = blocks Lassa virus binding to or entry into cells. Lassa virus pseudotype entry inhibition, cell reporter. Potency, µM (doses to about 37.9 µM), most hits filed as inhibitors. hit rate 1.2% among 300,000; calls by dose curve; tested in HEK293 cells; also: nearly all actives have a fitted effect of over 50% in size
Marburg entry inh = blocks Marburg virus binding to or entry into cells. AID 540276. Potency, µM (titrated, usually from 37.8 µM), hits mostly inhibitors. hit rate 1.8% among 300,000. Marburg virus pseudotyped entry inhibition, cell reporter; calls by dose curve; tested in HEK293 cells
HCV inhibitor = blocks hepatitis C virus; Huh7.5.1 HCVcc-Cre infection, luciferase reporter, 44 h; Potency, µM (top dose mostly 41.8 µM), hits mostly inhibitors; hit rate 3.4% among 340,000; active = well fitted inhibition curve with a large enough effect; inconclusive = small, poorly fitted or top-dose-only effect, or another doubt; inactive = no such curve, though single readings can be large or run the other way
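Infectious HCV cell culture screen: compound-treated cells (1,000/well, pre-plated 4 h) are infected with HCVcc-Cre at roughly 0.5 moi and grown 44 h. Infection is quantified by luciferase signal after 15 min substrate incubation at room temperature.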
SARS PLpro yeast = inhibitors of SARS-CoV papain-like protease in yeast; S. cerevisiae expressing SARS-CoV PLpro, growth rescue; Potency, µM (highest dose often 32.9 µM), most hits filed as activators; hit rate 0.19% among 330,000; calls by dose curve; also: nearly all actives have a fitted effect of over 55% in size
Of the large screens only hits and unclear results are named; the others gave an inactive call; ! = not confirmed by another sample. Hits are enriched below; roughly 8% of the tested compounds scored in any of these assays.

CCCCC(=O)NC(c1ccco1)c1c(O)ccc2ccccc12 (stereo unspecified)	none
Cc1ccc2[nH]c3c(c2c1)CN(C(=O)CN1CCN(c2cccc(C)c2C)CC1)CC3	FMDV inh inconclusive, LASV entry inh inconclusive, Marburg entry inh inconclusive, HCV inhibitor 6.3µM
Cc1nc2ccc(-c3nc4cc(N)ccc4o3)cc2[nH]1	LASV entry inh inconclusive, Marburg entry inh inconclusive, HCV inhibitor 10µM
Cc1cccc(S(=O)(=O)Nc2ccc(-c3cn4ccccc4n3)cc2)c1	LASV entry inh inconclusive
COC(=O)/C=c1/s/c(=C(/C#N)C(=O)N2CCCCC2)n(-c2ccccc2)c1=O	HCMV inh -68.8
O=C(NCc1n[nH]c(=S)n1-c1ccccc1Cl)c1ccc(S(=O)(=O)N2CCCCC2)cc1	Marburg entry inh inconclusive
Cc1ccc(COc2ccc(/C=N/NC(=O)c3nnn(-c4nonc4N)c3COc3ccc(F)cc3)cc2)cc1	none (no result: LASV entry inh, Marburg entry inh)
CCn1c(=O)c2cc(C(=O)N(C)c3ccccc3F)sc2c2ccccc21	HCMV inh inconclusive, HCV inhibitor 1µM
COc1ccc(CN2CC(C(=O)NCCCN3CCCCC3)CC2=O)cc1 (stereo unspecified)	none
COC(=O)/C=c1\s/c(=C(/C#N)C(=O)N2CCOCC2)n(-c2ccccc2)c1=O	none (no result: FMDV inh, HCMV inh, LASV entry inh, HCV inhibitor, SARS PLpro yeast)
Cc1ccc(C2(C)NC(=O)N(CC(=O)N(C)CC(=O)Nc3cccc4ccccc34)C2=O)cc1 (stereo unspecified)	Marburg entry inh inconclusive
COc1ccc(-c2ccc(=O)n(CC(=O)Nc3ccc(OC)c(OC)c3)n2)cc1	HCMV inh active (no result: Marburg entry inh, HCV inhibitor, SARS PLpro yeast)
Cc1cc(C)c2nc(NC(=O)c3ccc(S(=O)(=O)N4CCC(C)CC4)cc3)sc2c1	none (no result: Marburg entry inh, HCV inhibitor, SARS PLpro yeast)
CC(=O)c1cccc(-c2ccnc3c2CC(C(=O)NCc2ccc(F)c(F)c2)O3)c1 (stereo unspecified)	none (no result: LASV entry inh, Marburg entry inh, HCV inhibitor, SARS PLpro yeast)
COc1ccccc1NC(=O)CSC1=Nc2ccccc2C2=NC(CC(=O)NCc3ccco3)C(=O)N12 (stereo unspecified)	none (no result: Marburg entry inh, HCV inhibitor, SARS PLpro yeast)
COc1cc(/C=C/C(=O)N2CCN(CC(O)COc3ccccc3)CC2)cc(OC)c1OC (stereo unspecified)	FMDV inh inconclusive, HCMV inh -81.6
CCc1nc(SCC(=O)N2CCN(c3ccccc3)CC2)c2c(=O)n(C)c(=O)n(C)c2n1	none (no result: FMDV inh, HCMV inh, LASV entry inh, Marburg entry inh, HCV inhibitor)
COc1ccc(/C=C2/C(=O)ON=C2c2ccccc2)cc1OC	FMDV inh 22.4µM
COc1ccc(C)cc1NC(=O)C1CCCN(S(=O)(=O)c2cnc[nH]2)C1 (stereo unspecified)	HCMV inh -61 (no result: LASV entry inh, Marburg entry inh)
COc1ccc(COC(=O)C2=C(C)NC(=O)NC2c2ccc(OC)cc2)cc1 (stereo unspecified)	FMDV inh inconclusive, HCMV inh -64, HCV inhibitor inconclusive (no result: LASV entry inh, Marburg entry inh)
COc1cccc(NC(=O)CSc2nc3c(sc4ccccc43)c(=O)n2CCCN2CCCC2)c1	HCMV inh -101.7, HCV inhibitor inconclusive, SARS PLpro yeast inconclusive (no result: LASV entry inh, Marburg entry inh)
C/C(O)=C1\C(=O)[C@@H]2[C@H]3c4c[nH]c5cccc(c45)C[C@H]3C(C)(C)N2C1=O	none (no result: HCMV inh, LASV entry inh, Marburg entry inh, HCV inhibitor, SARS PLpro yeast)
CN(C)CC(=O)N1c2ccccc2Sc2ccc(Cl)cc21	HCMV inh -64, HCV inhibitor inconclusive
COC(=O)C12OCC34C(CC5C(C)=C(O)C(=O)CC5(C)C3C(O)C1O)OC(=O)C(OC(=O)C=C(C)C)C24 (stereo unspecified)	HCMV inh -99, LASV entry inh inconclusive, Marburg entry inh inconclusive (no result: HCV inhibitor, SARS PLpro yeast)
Nc1cccc(Nc2nc(OC(C(F)(F)F)C(F)(F)F)nc(OC(C(F)(F)F)C(F)(F)F)n2)c1	HCMV inh -107, LASV entry inh inconclusive, Marburg entry inh inconclusive, HCV inhibitor inconclusive
C=C1CC2(CC(c3ccccc3)OC(c3ccccc3)C2)OC1=O (stereo unspecified)	FMDV inh 22µM, LASV entry inh inconclusive, Marburg entry inh inconclusive, HCV inhibitor inconclusive (no result: SARS PLpro yeast)
CC1(C)C=Cc2cc(-c3coc4cc(O)cc(O)c4c3=O)cc(O)c2O1	HCMV inh -61, HCV inhibitor 11µM (no result: LASV entry inh, Marburg entry inh, SARS PLpro yeast)
Cc1cc(C(=O)Nc2cnc3ccccc3c2)ccc1[N+](=O)[O-]	LASV entry inh inconclusive, Marburg entry inh inconclusive, HCV inhibitor inconclusive
CC1CCN(S(=O)(=O)c2ccc3c(c2)oc(=O)n3CC(=O)O)CC1	none (no result: Marburg entry inh, HCV inhibitor, SARS PLpro yeast)
CCc1ccc(NC(=O)C2CCCN(S(=O)(=O)c3ccc(F)cc3)C2)cc1 (stereo unspecified)	FMDV inh inconclusive, LASV entry inh inconclusive (no result: HCV inhibitor, SARS PLpro yeast)
CC1=C(C)/C(=N\OS(=O)(=O)c2ccccc2)C=CC1=O	FMDV inh 11µM, LASV entry inh inconclusive, Marburg entry inh 7.9µM, HCV inhibitor 13µM (no result: HCMV inh)
Nc1nc(SCC(=O)Nc2ccc([N+](=O)[O-])cc2)[nH]c(=O)c1NC(=O)c1ccc(Br)o1	none
Cc1ccc(C(=O)NNC(=O)CSc2nnc(-c3ccccc3)n2Cc2ccccc2)cc1	HCMV inh inconclusive
N#Cc1ccccc1NC(=O)CSc1nnc(-c2ccccc2)n1-c1ccccc1	FMDV inh inconclusive, HCMV inh inconclusive, LASV entry inh inconclusive, Marburg entry inh inconclusive
Cc1ccc(C(=O)CC(=O)c2ccc(C(C)(C)C)cc2)cc1	HCV inhibitor inconclusive (no result: LASV entry inh, Marburg entry inh)
CC(=O)Nc1ccc(NC(=O)c2nc(S(=O)(=O)Cc3cccc(C)c3)ncc2Cl)cc1	FMDV inh 20µM, HCMV inh -101, LASV entry inh inconclusive, HCV inhibitor inconclusive
CCOc1ccc(C(=O)NC(=S)Nc2ccccc2N2CCCCC2)cc1[N+](=O)[O-]	LASV entry inh inconclusive, Marburg entry inh inconclusive, HCV inhibitor inconclusive
COc1cccc(N2CC(NC(=O)/C=C\c3ccc4c(c3)OCO4)CC2=O)c1 (stereo unspecified)	none (no result: Marburg entry inh, HCV inhibitor, SARS PLpro yeast)
COc1ccc(/C=C2\C(=O)N(c3c(Cl)cc(Cl)cc3Cl)N=C2NC(=O)c2cccc([N+](=O)[O-])c2)cc1	FMDV inh 11µM (no result: HCMV inh)
CSc1nccc(-c2cc(Cl)c3c(c2)CC(CNC(=O)c2nonc2C)O3)n1 (stereo unspecified)	none (no result: HCMV inh, LASV entry inh, Marburg entry inh, HCV inhibitor, SARS PLpro yeast)
Cc1c(C(=O)N2CCOc3ccccc3C2)sc2ncnc(NCCCN3CCOCC3)c12	none (no result: HCMV inh, LASV entry inh, Marburg entry inh, HCV inhibitor, SARS PLpro yeast)
COc1ccc(C(=O)Nc2ccc(N3CCCCC3)cc2)cc1Br	HCMV inh inconclusive, LASV entry inh inconclusive, HCV inhibitor inconclusive
CCC(C)Sc1cc(-c2nc3ccc(Cl)cn3c2NC2CCCCC2)ccc1OC (stereo unspecified)	none (no result: LASV entry inh, Marburg entry inh)
COc1ccc(C(=O)C(C)OC(=O)c2cccc(S(=O)(=O)Nc3cc(Cl)c(OC)cc3OC)c2)cc1 (stereo unspecified)	LASV entry inh inconclusive, Marburg entry inh 7.1µM, HCV inhibitor inconclusive (no result: HCMV inh)
COc1cccc(C(=O)NC2CCN(C(=O)N3c4ccccc4Sc4ccccc43)CC2)c1	HCMV inh inconclusive, LASV entry inh inconclusive, Marburg entry inh 10.3µM, HCV inhibitor inconclusive (no result: FMDV inh)
C=CCN(CC=C)CC(O)Cn1c2ccccc2c2ccccc21 (stereo unspecified)	LASV entry inh inconclusive, Marburg entry inh 8.2µM (no result: FMDV inh)
COc1ccc2c(c1OC)C(=O)OC2C/C(=N\NC(N)=O)c1ccccc1 (stereo unspecified)	HCMV inh -70
Cc1ccc2c(c1)c1c(c(=O)n(Cc3ccccc3)c(=O)n1Cc1ccccc1F)n2C	none (no result: Marburg entry inh, HCV inhibitor, SARS PLpro yeast)

High-throughput results (PubChem BioAssay)
